The experiment can be described thus: AlphaScreen signal with amyloid beta 1-40, late-stage follow-up, counter-screen for Wee1 degradation inhibitor project, biochemical, amplified proximity luminescence (AID 504929). The conditions noted are these: Abeta1-40 counterscreen, concentration not given here. Background: In Alpha technology, singlet oxygen from a donor bead excites a nearby acceptor bead.

Calls of active or inactive are those of the source. How the calls were made is not given here.

Turning to `O=[N+]([O-])c1cccc2[nH]c(CNc3nc(N4CCOCC4)nc4c3ncn4-c3ccsc3)nc12`, the signal is 60% (active).

Take `c1ccc2[nH]c(CNc3nc(N4CCOCC4)nc4c3ncn4-c3ccsc3)nc2c1`: the signal is 75% (active).

Values taken from PubChem BioAssay AID504929 (The Scripps Research Institute Molecular Screening Center, 2011).
